Among the data in PubChem BioAssay AID778 (Sanford-Burnham Center for Chemical Genomics, 2007) are inhibition values, retold here.

The campaign covered roughly 96,000 compounds. About 20,000 (21%) were called active. Only a sample is shown. Unmarked numbers belong to inactive results.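 The calls were made as follows: active = CYP2C19 inhibition above a set limit at 5 µM in the primary screen (cut at about 50% in these data); inactive = the rest.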

The target of this experiment is Cytochrome P450 2C19 (Homo sapiens) (UniProt P33261). Description: blockers of cytochrome P450 2C19 activity – biochemical, luminescence, ADME assay, primary screen (AID 778).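 Also: plate controls were negative control wells for no effect and 2.5 mM tranylcypromine positive control for full effect.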 The following applies: CYP2C19 Supersomes, luciferin-H EGE luminescence, 30 min; at 5 µM; active compounds read high.
Sequence of Cytochrome P450 2C19 (Homo sapiens) (P33261 whole entry, looked up): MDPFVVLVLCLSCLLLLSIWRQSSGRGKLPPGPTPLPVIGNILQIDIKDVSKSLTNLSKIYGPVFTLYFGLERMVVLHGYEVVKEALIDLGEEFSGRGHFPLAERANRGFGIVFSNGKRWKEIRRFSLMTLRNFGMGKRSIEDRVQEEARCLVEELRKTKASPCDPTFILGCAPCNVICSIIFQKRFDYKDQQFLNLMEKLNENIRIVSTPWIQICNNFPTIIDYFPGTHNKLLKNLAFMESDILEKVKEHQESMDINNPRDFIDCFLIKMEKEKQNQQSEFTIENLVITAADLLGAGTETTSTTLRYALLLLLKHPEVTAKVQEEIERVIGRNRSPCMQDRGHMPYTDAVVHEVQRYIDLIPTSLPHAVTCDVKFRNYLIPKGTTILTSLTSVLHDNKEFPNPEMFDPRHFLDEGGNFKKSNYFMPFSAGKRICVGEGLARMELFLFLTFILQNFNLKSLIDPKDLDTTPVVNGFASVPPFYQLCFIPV
Take `CC(NC(=O)CSc1nc2c(cc1C#N)CN(C)CC2)c1ccccc1` (stereo not given): the inhibition was 79.6% (active).
For `CCOCCOC(=O)C1=C(C)N(C)C(=O)NC1c1ccccc1F` (stereo not given), the inhibition was 47.5%.
Take `CC1=NN(Cc2ccccc2)C(=O)/C1=C/c1ccc(N(C)C)cc1`: the inhibition is 10.1%.
For the compound `CC(=O)c1cc(C#N)c(SCC(=O)C(C)(C)C)nc1C`, the inhibition was 34.4%.
Consider `Cc1cc(=O)n2c3c(cccc13)CCC2`, for which the inhibition is 18.8%.
Consider `COc1cc2c(cc1OC)CN(C(=O)c1cc(=O)c3ccccc3o1)CC2`, for which the inhibition is 19.7%.
With `CC(=O)c1cccc(NC(=O)c2ccncc2)c1`, the inhibition is 74.6% (active).
In the case of `Cc1cc(Cl)c(S(=O)(=O)NCc2cccnc2)cc1OCC(N)=O`, the inhibition was -7.3%.
As for `Cc1cc(Cl)c(S(=O)(=O)Nc2ccc3c(c2)OCCO3)cc1OCC(N)=O`, the inhibition is 15.3%.
Regarding `CCOC(=O)[C@H]1CCC[C@@H](NS(=O)(=O)c2ccc(NC(C)=O)cc2)C1`, the inhibition was 57.9% (active).
Under `O=C(O)C1CC=CCC1C(=O)Nc1ccccc1C(=O)N1CCN(c2ccccc2)CC1` (stereo not given) stands -10.7%.
As to `COc1ccc(CCNC(=O)CSc2nc(C)nc3c2oc2ccccc23)cc1OC`, the inhibition was -3.9%.
For `COC(=O)c1cc(C(=O)CSc2nc(C)cc(C)n2)ccc1O`, the inhibition was 23.3%.
The value for `Cc1cc(Br)ccc1NC(=O)C1CCCO1` (stereo not given) was 46.4%; that for `CC(=O)Nc1ccc(S(=O)(=O)N2CCSCC2)cc1` was 11.2%.
Turning to `Cc1ccc(OS(=O)Nc2cccc3nccnc23)cc1` (stereo not given), the inhibition was 38.8%.
The value for `CC1(C)Cc2ccccc2-c2nnc(-c3cccc(O)c3)n21` was -16.2%.
The value for `COc1cccc2cc(C(C)N(CCCN3CCOCC3)C(=O)Nc3ccc(Cl)cc3)oc12` (stereo not given) was 48.4%; that for `CCOC(=O)c1cc2c(n(-c3ccc(C)cc3)c1=O)CCCC2=O` was 5.6%; that for `O=C1CSC(c2ccc(Cl)cc2)N1` (stereo not given) was 13.7%.
With `Cn1c(SCC(=O)C(C)(C)C)nnc1-c1ccccn1`, the inhibition was 33.5%.
Regarding `CCC1CCCCN1CCNC(=O)c1[nH]c(C)c(C(C)=O)c1C` (stereo not given), the inhibition was 2.4%.
In the case of `CNC(=O)CSc1nnnn1-c1ccc(C)cc1C`, the inhibition is 49.1%.
As for `c1ccc2cc3[nH]c(CN4CCCCC4)nc3cc2c1`, the inhibition was 82.7% (active).
In the case of `O=C(Nc1ccn(Cc2ccccc2F)n1)c1ccc(COc2ccc(Cl)cc2Cl)o1`, the inhibition was 57.8% (active).
For the compound `COCCn1c(CN(Cc2ccccc2)Cc2ccccc2)nc2c1c(=O)n(C)c(=O)n2C`, the inhibition is 76.4% (active).
With `C=CC[n+]1c(-c2ccc(C)cc2)csc1NNC(=O)Nc1ccccc1`, the inhibition was 18%.
As to `COC(=O)C1C(=O)NCC1c1ccc(OC)cc1` (stereo not given), the inhibition is 13.7%.
Turning to `COc1cc(SC)ccc1C(=O)NCCOc1ccccc1Cl`, the inhibition is 94.9% (active).
For the compound `CCOC(=O)c1c(NC(=O)CCCN2CCOCC2)sc2c1CC(C)(C)OC2`, the inhibition is 9.3%.
Consider `O=C(CSc1nnc(-c2ccc(NS(=O)(=O)c3ccccc3)cc2)o1)NCC1CCCO1` (stereo not given), for which the inhibition is 46.1%.
As for `CCOC(=O)Nc1ccc2c(c1)N(C(=O)CCN1CCN(CCO)CC1)c1ccccc1CC2`, the inhibition was -24.8%.
With `COC(=O)[C@H](C(C)C)n1c(C)c(C(C)=O)c(C(C)=O)c1C`, the inhibition was 6.6%.
Turning to `Cc1nc2ccc(NC(=O)C(F)(F)F)cc2o1`, the inhibition was 19.3%.
On to `CCOc1ccc(NC(=O)CSc2nc3c(c(=O)n2-c2ccccc2OC)SCC3)cc1`, for which the inhibition was 37.5%.
Under `CCOC(=O)CCC(=O)OCC(=O)NC(C)C1CC2CCC1C2` (stereo not given) stands 10.6%; under `Cc1ccc(SCCN2C(=O)NC(C)(C)C2=O)cc1`, 97.8% (active); under `CCOC(=O)C1CCCN(Cc2nc(N)nc(Nc3ccc(C)cc3)n2)C1` (stereo not given), 6.3%.
For the compound `O=C(NCCCCc1ccccc1)C1CC(c2ccc([N+](=O)[O-])cc2)=NO1` (stereo not given), the inhibition is 9.5%.
Regarding `CCn1c2ccccc2c2cc(NC(=O)C/C(C)=N/NC(=O)c3ccccc3N)ccc21`, the inhibition was 54.7% (active).
Regarding `COc1ccc(-c2c3c(=O)n(C)c(=O)n(C)c3cn2-c2cccc(OC)c2)cc1`, the inhibition is -4%.
With `CCC1=C(C(=O)OC)C(c2cc(OC)ccc2OC)C(C#N)=C(N)O1` (stereo not given), the inhibition was 54.8% (active).
Regarding `O=C(Oc1ccc(-c2nc(-c3ccccn3)no2)cc1)c1ccccc1`, the inhibition is 99.5% (active).
As to `CCOc1ccccc1C1NC(=O)NC(C)=C1C(=O)OCc1ccco1` (stereo not given), the inhibition was 16.1%.
As for `Cc1nnc(SCC(=O)N/N=C/c2cn(-c3ccccc3)nc2-c2ccc(F)cc2)n1-c1ccccc1`, the inhibition is 3.9%.
The value for `Cn1c(=NC(=O)C2CC2)sc2cc(F)cc(F)c21` was 13.8%; that for `COc1ccc(C2CC(c3ccc(C)cc3)Nc3nc(N)nn32)cc1` (stereo not given) was 13.1%.
For the compound `CC1=NCCN1S(=O)(=O)c1ccc(Br)c(C)c1`, the inhibition is 27.7%.
Turning to `Cn1nc(-c2ccc(Cl)cc2)c2cc(C(=O)NCc3ccco3)sc21`, the inhibition is 24.9%.
Turning to `O=C(Nc1ccc(Cl)cc1)N1CCc2[nH]c3ccccc3c2C1`, the inhibition is 13.4%.
As for `OC(COc1ccccc1)Cn1cc(Br)cn1` (stereo not given), the inhibition is 54.1% (active).
`CN(C)/C=C(\C#N)C(=O)c1cccnc1Oc1cccc(F)c1`: the inhibition is 40.5%.
Under `CCCCn1ccnc1C(=O)c1cccc(S(=O)(=O)N2c3ccccc3CC2C)c1` (stereo not given) stands 83.1% (active); under `C=CCOc1ccc(C2/C(=C(\O)c3c(C)[nH]c(C(=O)OC)c3C)C(=O)C(=O)N2CCN(C)C)cc1` (stereo not given), 2.1%.
Regarding `COC(=O)C(C)n1cnc2c(nnn2-c2cccc(Cl)c2)c1=O` (stereo not given), the inhibition was 24.7%.
In the case of `CCOC(=O)c1cccc(NC(=O)CCc2c(C)nc3ncnn3c2C)c1`, the inhibition was 2.3%.
`O=C(Cc1ccccc1)N/N=C/c1ccc(Cl)cc1Cl`: the inhibition was 7.9%.
Consider `CCOc1ccc(NC(=O)CC2NCCNC2=O)cc1` (stereo not given), for which the inhibition was 1.1%.
`Cn1nc(-c2ccccc2)c(-c2nc(-c3ccc(Cl)cc3)no2)c1Cl`: the inhibition was -16.4%.
On to `O=C(NCCCCCCNC(=O)NCc1ccco1)NCc1ccco1`, for which the inhibition is -12.7%.
Under `CCOC(=O)c1ccc(N2C(=O)CC(N3CCC(C(=O)OCC)CC3)C2=O)cc1` (stereo not given) stands 47.5%; under `Cc1cc(NC(=O)CSc2nnc(-c3ccc(Cl)s3)o2)no1`, 32.4%; under `CCCCC(=O)Nc1nc(C)c(-c2csc(Nc3ccc(Cl)cc3)n2)s1`, 45.9%.
For `CCCS(=O)(=O)N1CCCC(C(=O)N2CCN(c3ccccc3)CC2)C1` (stereo not given), the inhibition was -4.5%.
As for `COc1ccc(-c2nc(CCNC(=O)c3ccc(Br)o3)cs2)cc1`, the inhibition is 58.8% (active).
`Cc1ccc(NC(=O)N2CCC(c3nc4c(nnn4Cc4c(F)cccc4Cl)c(=O)[nH]3)CC2)cc1`: the inhibition is 95.1% (active).
As for `CCN1CCCC1Cn1cnc2c([nH]c3cc(OC)ccc32)c1=O` (stereo not given), the inhibition was -3.7%.
Take `O=S1(=O)CC(NCc2ccccc2)C(Nc2ccc(Cl)cc2)C1` (stereo not given): the inhibition was 46.7%.
Under `COc1ccccc1CNS(=O)(=O)c1ccc(C)cc1` stands 92.5% (active); under `CCCCn1nnnc1NCc1cc(OC)c(OC)c(OC)c1`, 79.8% (active).
With `Cc1ccc(N2CCN(S(=O)(=O)N(C)C)CC2)cc1Cl`, the inhibition is 59.1% (active).
In the case of `O=C(CSc1nc2ncccc2[nH]1)Nc1ccc2c(c1)OCCO2`, the inhibition was 82.3% (active).
Consider `COc1ccc(C2CC(=O)Nc3sc(=N)c4c(N)c(C#N)c(N)nc4c32)cc1OC` (stereo not given), for which the inhibition is 38.9%.
Consider `CC(C)(C)NC(=O)CN(Cc1cccs1)C(=O)CNS(=O)(=O)c1ccccc1`, for which the inhibition was 4.4%.
With `CCCCn1c(CN2CCN(CCO)CC2)nc2ccccc21`, the inhibition was 20.4%.
For the compound `COc1cccc(N2C(=O)CC(N3CCN(S(=O)(=O)c4ccccc4)CC3)C2=O)c1` (stereo not given), the inhibition is 1.5%.
With `CC(C)c1cc(C(=O)O)n[nH]1`, the inhibition is -11.8%.
As to `Cc1nc2ccc(S(=O)(=O)NC(C(=O)N3CCCCCC3)C(C)C)cc2s1` (stereo not given), the inhibition is 21.2%.
With `Cc1ccc(CNC(=O)CCCNC(=O)c2ccc(Cl)cc2)n1C`, the inhibition is 60.2% (active).
`CCOC(=O)C1(S(=O)(=O)c2ccccc2)CCN(Cc2ccccc2)CC1`: the inhibition is 51.8% (active).
As to `CC(=O)OCc1cc(=O)n(C)c(=O)n1C`, the inhibition was 1.9%.
Take `COc1ccccc1N1CCN(C(=O)Cn2nnc(-c3cccs3)n2)CC1`: the inhibition is 46.2%.
`Cc1[nH]c(=O)c(C(=O)/C=C/c2ccccc2)c2c1CCCC2`: the inhibition is 80.5% (active).
Under `Cc1cc(=O)oc2ccc(OCC(=O)O)cc12` stands 3.3%; under `CN(C(=O)C1CCOC1)c1nnc(-c2cccnc2)s1` (stereo not given), 5.3%; under `Cc1cccc(NC(=O)Nc2cccc(Oc3c(F)c(F)c(F)c(F)c3F)c2)c1`, 0.7%.
Regarding `COCCCNC(=O)C1CC(=O)N(CCc2ccccc2)C1` (stereo not given), the inhibition is -3.4%.
Regarding `O=C1Nc2cc(Cl)c(Cl)cc2N(O)N1c1cc(Cl)cc(Cl)c1`, the inhibition was -1.7%.
As for `CCc1ccccc1N(CC(=O)N1CCN(c2ccccc2F)CC1)S(C)(=O)=O`, the inhibition is -6.6%.
The value for `CCC(=O)Nc1nc(OC)cc(OC)n1` was 2.1%; that for `CCN(CC)CC(=O)Nc1nn(-c2ccccc2)nc1C(N)=O` was -19.9%; that for `COc1ccc2oc(=O)c(C(=O)O)cc2c1` was -14.5%.
`O=C(CSc1ccccc1)Nc1ccc(NC(=O)c2ccco2)cc1`: the inhibition is 22%.
As to `Cc1ccc(OCC(=O)Nn2cnc3ccccc32)cc1`, the inhibition was 17.2%.
As to `NC(=O)COc1ccc(/C=N/NC(=O)C2CCCN2S(=O)(=O)c2ccc(Cl)cc2)cc1` (stereo not given), the inhibition is 19.2%.
The value for `CCC(C(=O)NC1CCCC1)N(C(=O)c1snc(C(N)=O)c1N)c1ccc2c(c1)OCCO2` (stereo not given) was -2.4%; that for `COc1ccc(/C(N)=N/OC(=O)Oc2ccccc2)cc1` was 58.6% (active).
For the compound `Cc1ccccc1CS(=O)(=O)CC1(O)CCN(C(=O)c2cccc(C(F)(F)F)c2)CC1`, the inhibition is 19.1%.
As for `CCOC(=O)N1CCN(C(=O)CSc2ccc(Cl)cc2)CC1`, the inhibition is 71.6% (active).
Under `COCCNC(=O)COc1ccc(C)c(C)c1` stands -3.5%.

One may read the inhibition as the change of the read-out against control, counted positive when it falls.
